# Shown are actives, neighbours in structure and some others; about 17% of the full set was active somewhere.
# TDP1 cell CPT = growth inhibition of DT40 Tdp1-/-;hTDP1 cells with camptothecin (screen for TDP1 inhibitors); actives 12% (n = 420,000); AID 686979; Potency, µM (top dose mostly 46.2 µM), usual class: inhibitors; chicken DT40 Tdp1-/-;hTDP1 cells + 20 nM CPT, ATP luminescence, 48 h; further: nearly all actives have a fitted effect of over 55% in size
#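 Cell growth measured by CellTiter-Glo luminescence after a minimum 48 h, 37 C compound exposure with 20 nM CPT in Tdp1-knockout DT40 cells stably expressing hTDP1, seeded 400/well; qHTS titration format.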
# ClpP mod = qHTS Assay for Activators of ClpP | AID 651965, 2013 | actives 1.9% (n = 340,000) | purified B. subtilis ClpP, FRET peptide cleavage, 20 min | Potency, µM (series often up to 57.5 µM); active means well fitted falling curve with a large enough effect; inconclusive means small, poorly fitted or top-dose-only effect; inactive means no such curve, though single readings can be large or run the other way; further: the source files actives as falling curves though it sought activators and does not explain the sign; nearly all actives have a fitted effect of over 65% in size
#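 ClpP 10 microg/mL final, pH 8 Tris/KCl buffer with BSA, glycerol, Tween-20; compound pinned in; FRET-FV substrate; RT 20 min; Ex320/Em430; ΔFRET vs ADEP 5.8 microM, DMSO, no enzyme.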
# TDP1 inh = inhibitors of human tyrosyl-DNA phosphodiesterase TDP1; Q9NUW8; recombinant TDP1, AlphaScreen DNA substrate cleavage; Potency, µM (top dose mostly 130 µM), hits mostly inhibitors; actives 0.28% (n = 350,000); AID 485290; further: nearly all actives have a fitted effect of over 40% in size
# Target sequence (Q9NUW8 whole entry, looked up): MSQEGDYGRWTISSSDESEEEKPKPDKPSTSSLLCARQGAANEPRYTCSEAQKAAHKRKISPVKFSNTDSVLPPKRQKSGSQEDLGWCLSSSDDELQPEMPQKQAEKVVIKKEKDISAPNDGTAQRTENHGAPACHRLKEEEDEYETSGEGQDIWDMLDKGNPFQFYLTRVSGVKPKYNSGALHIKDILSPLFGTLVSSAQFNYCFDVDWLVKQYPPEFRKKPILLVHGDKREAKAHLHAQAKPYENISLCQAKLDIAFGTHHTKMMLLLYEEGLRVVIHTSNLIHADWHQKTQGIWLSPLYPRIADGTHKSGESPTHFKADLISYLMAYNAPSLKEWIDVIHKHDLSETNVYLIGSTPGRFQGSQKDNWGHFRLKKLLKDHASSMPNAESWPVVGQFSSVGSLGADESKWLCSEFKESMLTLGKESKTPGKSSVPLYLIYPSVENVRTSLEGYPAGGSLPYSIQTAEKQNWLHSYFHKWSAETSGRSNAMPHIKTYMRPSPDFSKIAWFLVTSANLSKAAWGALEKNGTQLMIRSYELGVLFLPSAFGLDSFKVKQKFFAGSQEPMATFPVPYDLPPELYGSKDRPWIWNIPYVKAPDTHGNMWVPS
#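 Recombinant human Tdp1 (E. coli-expressed, 1 nM final) preincubated with compounds 15 min at room temperature, then 5'-biotin/3'-phosphotyrosine-FITC DNA substrate (15 nM final) added for 5 min. AlphaScreen beads (10 ug/ml final) added 10 min; cleavage lowers signal.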
# TDP1 cell noCPT = qHTS for Inhibitors of human tyrosyl-DNA phosphodiesterase 1 (TDP1): qHTS in cells in absence of CPT. DT40 Tdp1-/- hTDP1 cells, no CPT, ATP luminescence, 48 h. actives 15% (n = 420,000). AID 686978, 2013. Potency, µM (highest dose often 46.2 µM), actives largely listed as inhibitors; further: nearly all actives have a fitted effect of over 55% in size
#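 Chicken DT40 Tdp1-/- cells stably complemented with human TDP1 were seeded at 400 cells/well with DMSO in place of 20 nM camptothecin. After compound pinning, cells grew at least 48 hr at 37 °C; viability read by CellTiter-Glo luminescence.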
# Hits are given with their value; - = inactive; ? = inconclusive; . = not tested or not shown; [ ] = dose if it differs, or a comment. Unless noted, the call rests on the fitted dose curve; in most records, active means well fitted curve in the direction sought with a large enough effect; inconclusive means small, poorly fitted or top-dose-only effect, or another doubt; inactive means no such curve, though single readings can be large; an effect the other way counts as inactive or inconclusive.
SMILES,TDP1 cell CPT,ClpP mod,TDP1 inh,TDP1 cell noCPT
Cc1cc(C(=O)c2ccc(Cl)cc2)c(NC(=O)CCl)s1,8.2µM,-,-,7.3µM
CCCCCC(=O)N1C[C@H](n2cc(COC(=O)c3ccccc3)nn2)[C@@H](O)C[C@@H]1c1ccccc1,-,-,.,-
CCOc1ccc(CCNC(=O)Cn2c(=O)c3cccn3c3cccnc32)cc1,?,-,-,-
CC(=O)c1cccc(NS(=O)(=O)c2ccc3[nH]c4c(c3c2)CCCCCC4)c1,?,-,-,20.6µM
CCOC(=O)c1cnc2c(OC)cccc2c1N1CCN(c2ccccc2F)CC1,18µM,-,-,18µM
Cc1cc(C)cc(NC(=O)CSc2nc3c(oc4ccccc43)c(=O)n2-c2ccccc2F)c1,?,-,-,-
Cc1ccc(CSc2nnc(SCC(=O)N/N=C/c3ccccc3OCC(=O)O)s2)cc1,?,-,-,?
CN(C)c1ccc(/C=C/c2ccnc3c2ccc2c(/C=C/c4ccc(N(C)C)cc4)ccnc23)cc1,-,-,.,-
COc1ccccc1-c1nnc(NC(=O)c2ccc(S(=O)(=O)N(C)Cc3ccccc3)cc2)o1,13µM,-,-,9.2µM
COc1cc2c(cc1OC)[C@@H](NC(=O)COc1ccccc1)[C@H](OCc1ccccc1)C2,-,-,-,?
COc1ccc(C(=O)Nc2ccc(N3CCN(c4ccccc4)CC3)c(C(=O)O)c2)cc1,-,-,-,-
CCNC(=O)C1(C)CCCN(Cc2cccc(Oc3ccccc3)c2)C1 (configuration not stated),18µM,-,.,21µM
O=C(/C=C/c1ccc(OCCCF)cc1)Nc1ccnc(-c2cccnc2)n1,?,?,-,?
CC(NS(=O)(=O)c1ccc2c(c1)CC(C)N2C(=O)C1CC1)c1ccccc1 (configuration not stated),-,-,-,-
Cc1ccc2nc(-c3ccncc3)c(Nc3ccccc3C)n2c1,?,-,-,?
Cc1ccc(Cl)c(OCC(=O)Nc2cc(S(=O)(=O)N3CCOCC3)ccc2N2CCCC2)c1,16µM,-,-,-
O=C(NCCCCc1ccccc1)NC[C@@H]1CC[C@@H](Cc2ccc(-c3ccccc3)cc2)O1,16µM,-,-,15µM
O=C(Cc1ccccc1)Nc1ccc2oc(=O)ccc2c1,-,-,-,-
Nc1ccc(O)cc1C(=O)OCC(=O)c1ccc(C2CCCCC2)cc1,?,-,-,20.6µM
CCOc1ccccc1-n1nnnc1SCC(=O)NC(=O)NCc1ccco1,?,-,-,?
CCO[C@@H]1OC(C(=O)N2CCCCCCC2)=C[C@H](c2cn(C(C)=O)c3ccccc23)[C@H]1CCCO,16µM,-,-,?
CN(CC(=O)NCc1ccc(F)cc1)CC(=O)Nc1ccc(Cl)c(C(F)(F)F)c1,23.1µM,-,-,20.6µM
CCC1CN(C(=O)N2CCC(C(=O)N3CCN(c4cc(C)ccc4C)CC3)CC2)c2ccccc2O1 (configuration not stated),16µM,-,-,15µM
Cc1cccc(C(=O)Nc2ccc3oc(-c4cccc5c(Br)cccc45)nc3c2)c1,?,-,-[2.28 µM],?
CCN(C[C@H]1N[C@@](CC)(C(=O)OC)[C@H]2C(=O)N(Cc3ccccc3)C(=O)[C@@H]12)C(=O)Nc1ccc(C)cc1,?,-,-,?
SMILES,TDP1 cell CPT,ClpP mod,TDP1 inh,TDP1 cell noCPT
O=C(NCc1ccccc1)C(c1ccccc1)N(Cc1ccc2c(c1)OCO2)C(=O)Cc1cccs1 (configuration not stated),?,-,-,23µM
COc1ccc2c(c1)c(CC(=O)O)c(C)n2Cc1ccc(F)cc1,.,.,-,.
Cc1ccc(C)c(Cn2c(=O)cc(C(F)(F)F)c3c(C)nn(C)c32)c1,-,?,-,-
Cc1ccc(S(=O)(=O)N2CN(Cc3ccco3)c3nc4ccccc4nc32)cc1,?,-,-,?
COc1cccc(C(=O)Oc2c(Br)cc(Br)cc2/C=N/NC(=O)c2cc(C)[nH]n2)c1,6.5µM,-,-,9.2µM
Cc1cc(Cl)nc2nc(Cl)ccc12,?,-,.,5.6µM
Nc1ccccc1SC(CC(=O)c1ccccc1)c1ccc([N+](=O)[O-])cc1 (configuration not stated),14.6µM,-,.,16.4µM
Cc1ccccc1Cn1nc(C)c(NC(=O)c2sc3ccccc3c2Cl)c1C,?,-,-,20.6µM
CC(C)N(c1ccccc1)c1ccc(NC(=O)C2CCCO2)cc1 (configuration not stated),?,-,-,16µM
CCCOc1ccccc1-c1nc(SCC(=O)c2ccccc2)n[nH]1,16.4µM,-,-,18.4µM
CSc1nnc(-c2ccco2)n1-c1ccccc1,18µM,-,-,?
S=C(NCc1ccccc1)NCc1ccc(Cl)cc1,?,-,-,-
COc1ccc(-c2ccc3oc(-c4ccc(OC)cc4)c(C#CC4(O)CCCCC4)c3c2)cc1,?,-,.,?
Cc1ccc(Cl)cc1N1CCN(C(=O)CSc2cc(=O)n(C)c3ccccc23)CC1,15µM,-,-,7.3µM
COC(=O)c1cccc(Cn2nc(C)c([N+](=O)[O-])c2C)c1,-,.,-,?
CC(=O)N1CCN(C(=O)CC2OC(=O)c3ccccc32)CC1 (configuration not stated),8.2µM,-,-,11.6µM
NC(=O)c1ccc(NC(=O)COC(=O)C2COc3ccccc3O2)cc1 (configuration not stated),-,-,-,-
Cc1cc(=O)oc2cc3oc(=O)cc(C)c3cc12,-,-,.,-
CN(C)c1ccc(/C=C/c2cnnc3ccccc23)cc1,7.08µM,-,.,6.31µM
CC(=NNC(=S)N1CCCCCC1)c1cccc2cccnc12,0.016µM,-,.,0.021µM
Cn1nc(-c2ccc(C(=O)NC3CCCCC3)cc2)c2ccccc2c1=O,-,.,.,?
CN1C(=O)NC(c2cccc([N+](=O)[O-])c2)C2=C1CC(C)(C)CC2=O (configuration not stated),-,-,.,-
Cc1ccc(NC(=O)C2CCCN(c3nnc(-n4c(C)ccc4C)s3)C2)c(C)c1 (configuration not stated),?,-,-,16µM
O=C(N/N=C/C(Cl)=C/c1ccccc1)c1ccccc1F,?,.,-,?
